Laboratory results published in PubChem BioAssay AID651568 (National Center for Advancing Translational Sciences (NCATS), 2012).
Among all 1,200 compounds or so, about 55 (5%) were called active. Inconclusive results (about 15%) are left out. The sample as a whole holds a higher share of actives than the screen did. A number with no mark means an inactive call. Calls come from the whole dose curve; as a rule, active = well fitted inhibition curve with a large enough effect; inconclusive = small, poorly fitted or top-dose-only effect; inactive = no such curve, though single readings can be large or run the other way.

Experiment: qHTS Assay to Find Inhibitors of Chronic Active B-Cell Receptor Signaling: Hit Validation in Renilla Reporter Assay; note: nearly all actives have a fitted effect of over 70% in size
Conditions: TMD8 IkB-Renilla luciferase reporter, NF-kB signaling; series mostly up to 57.5 µM; activity change, negative = inhibition: at the top concentration
Procedure, shortened: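 Orthogonal secondary test of primary-screen hits in ABC-DLBCL cells carrying constitutively expressed IkB-Photinus and Renilla luciferase reporters, read by Dual-Glo luminescence; luciferases differ from the primary assay's click beetle enzymes, to exclude assay-specific artifacts.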
% is set by controls: 0 for no effect and ±100 for the full control effect; potency is the fitted concentration of half-maximal effect.

Row | SMILES | activity change, negative = inhibition [%] | Potency
1 | O=C(Cc1n[nH]c(=O)c2ccccc12)OCC(=O)c1ccc2c(c1)OCCO2 | 2.17 | –
2 | CNC(=S)N/N=C(\C)c1ccc2c(c1)OCCO2 | -1.41 | –
3 | CCOc1ccc(OCc2ccc(C(=O)N/N=C(\C)c3ccccn3)cc2)cc1 | -3.8 | –
4 | CCCc1nnc(NC(=S)Nc2ccccc2)s1 | -2.24 | –
5 | CCC1=Nc2cc(C(=O)NCc3ccco3)ccc2Sc2ccc(C)cc21 | -16.4 | –
6 | CCC(=NCCc1c(C)[nH]c2ccc(C)cc12)C1=C(O)CC(c2ccccc2)CC1=O (stereo not drawn) | -14.9 | –
7 | O=C(Cc1ccc(-n2c(=O)c3ccccc3n(Cc3ccccc3F)c2=O)cc1)NCC1CCCO1 (stereo not drawn) | -0.408 | –
8 | COc1ccc([C@H]2CC(=O)C=C(c3ccc(OC)cc3OC)C2)cc1 | 9.69 | –
9 | CCOC(=O)C1=C(O)/C(=C/c2ccc(OCC(=O)O)c(OCC)c2)SC1=Nc1ccccc1 | -13 | –
10 | CN(C)c1nc(=NCc2ccco2)ss1 | – | 16.9 µM (active)
11 | COC(=O)CCC(=O)NC(=S)Nc1sc(C)c(C)c1C(N)=O | 4.1 | –
12 | COc1cc2c(cc1OC)-c1cc(NC3CCCCCC3)nc(=O)n1CC2 | -5.21 | –
13 | CCOc1ccccc1C(=O)N1CCN(c2cccc(Cl)c2)CC1 | -20.3 | –
14 | CCN(c1cccc(C)c1)S(=O)(=O)c1ccc(-c2cc(C)no2)s1 | 12 | –
15 | CCn1c2ccccc2c2cc(NC(=O)c3cc(OC)cc(OC)c3)ccc21 | 2.33 | –
16 | Cc1cccc(C(=O)N[C@H](C(=O)Nc2nc3ccccc3[nH]2)C(C)C)c1 | -18.3 | –
17 | COc1ccc(C(=O)/C=C/c2ccc(O)cc2)c2c1CC(O)C(C)(C)O2 (stereo not drawn) | – | 23.9 µM (active)
18 | Cc1ccc(/C=N/NC(=O)c2cc(-c3cccnc3)nc3ccccc23)cc1 | -4.67 | –
19 | COc1cccc(/C=N/NC(=S)Nc2cccc(S(=O)(=O)N(C)C)c2)c1 | 17.9 | –
20 | N#Cc1ccc(-c2cccs2)nc1SCc1cccnc1 | -1.59 | –
21 | Cc1ccc(NS(=O)(=O)c2ccc(-c3cnc(C4CC4)o3)cc2)c(C)c1 | 5.35 | –
22 | Cc1ccc(C)c(-n2c3nc(=O)[nH]c(=O)c-3cc3cc([N+](=O)[O-])ccc32)c1 | – | 16.9 µM (active)
23 | COC(=O)c1ccc(C)c(NS(=O)(=O)c2ccc(OC)cc2)c1 | 32.4 | –
24 | COc1ccc(NC(=O)Cn2nnc(-c3ccccc3NS(=O)(=O)c3ccc(OC)cc3)n2)cc1 | 15.7 | –
25 | O=S1(=O)C=C(Sc2nc3cc(Cl)ccc3o2)c2ccccc21 | – | 8.49 µM (active)
26 | COc1ccc(-c2cnnn2-c2ccc(N)cc2)cc1OC | 1.69 | –

Row | SMILES | activity change, negative = inhibition [%] | Potency
27 | O=C1NC(=Nc2ccc(O)cc2)S/C1=C\C=C\c1ccco1 | -0.0749 | –
28 | CCN(c1ccccc1)S(=O)(=O)c1ccc(C(=O)NNC(=O)c2ccccc2F)cc1 | 1.63 | –
29 | COC(=O)c1cnc(Oc2ccc(NC(=O)NC(=O)c3c(OC)cccc3OC)cc2)cc1C(F)(F)F | -0.497 | –
30 | COc1ccc(Nc2cc3n(c(=O)n2)CCc2cc(OC)c(OC)cc2-3)c(C)c1 | -11 | –
31 | Cc1ccc(S(=O)(=O)n2cc(-c3ccccc3)c3ccccc32)cc1 | 4.15 | –
32 | O=[N+]([O-])c1cc(/C=N/O)ccc1Sc1ccccc1 | 3.47 | –
33 | COc1ccc(OC)c(Nc2c3c(nc4ccccc24)CCC3)c1 | -24.8 | –
34 | COc1ccc(-c2sc3cc(OC)c(OC)cc3c2C#CC(C)(C)O)cc1 | 6.22 | –
35 | S=c1nc2ccccc2c2nc(-c3ccccc3Cl)[nH]n12 | -27.4 | –
36 | CC(=O)N1CC(=O)N=C1SCC(=O)Nc1nc(C)c(-c2ccccc2)s1 | 11.2 | –
37 | CCN(CC)c1ccc(NC(=O)CN2CCN(CC(=O)Nc3ccccc3F)CC2)cc1 | -0.989 | –
38 | CCOc1ccc(S(=O)(=O)NCc2ccccn2)cc1NC(=O)c1ccccc1F | 5.11 | –
39 | Cc1c(C(=O)Oc2cccc3cccnc23)oc2ccccc12 | -6 | –
40 | COc1ccc(/C=N/NC(=O)c2ccc3c(c2)NC(=O)C(C)(C)O3)cc1OC | -5.68 | –
41 | COc1ccc(-c2[nH]ncc2/C=C(\C#N)C(=O)NC2CC2)cc1 | -9.08 | –
42 | CCOc1ccc(C2=Nn3c(nnc3-c3ccccc3OC)SC2)cc1 | -24.7 | –
43 | COc1ccccc1-c1cc(C(=O)Nc2cccnc2)no1 | -1.55 | –
44 | COc1ccc(-c2c(C)c3ccc(O)cc3oc2=O)cc1OC | 28.9 | –
45 | N=C1SCC(=O)N1c1ncc(Cc2cccc(Cl)c2)s1 | – | 3.01 µM (active)
46 | Cc1cc(C)cc(N2CC(O)=C(c3nc4ccccc4c(=O)[nH]3)C2=N)c1 | -4.94 | –
47 | S=c1nn[nH]n1C12CC3CC(CC(C3)C1)C2 | -6.62 | –
48 | CC[C@@H](C)[C@H](NC(=O)CCc1c(C)c2cc3c4c(oc3c(C)c2oc1=O)CCCC4)C(=O)O | -26.6 | –
49 | O=C(N/N=C/c1ccc(Cl)cc1)c1n[nH]c2c1CCCC2 | -7.41 | –
50 | COc1ccc(/C=C/C(=O)c2cc(F)ccc2OC(=O)c2ccc(OC)c(OC)c2)cc1OC | – | 7.57 µM (active)
51 | O=C(NN=C1CCCC1)c1n[nH]c2c1CCCC2 | 0.76 | –
52 | CCOC(=O)CSC1=C(C#N)C(c2ccc(C)o2)CC(=O)N1 (stereo not drawn) | -23.1 | –

Row | SMILES | activity change, negative = inhibition [%] | Potency
53 | O=C(CCl)Nc1cccc(S(=O)(=O)NC2=NCCCCC2)c1 | – | 19 µM (active)
54 | COc1ccc(CNc2nc(NCc3ccc(OC)cc3)c3ncn(C4CCCC4)c3n2)cc1 | -20.9 | –
55 | COc1ccccc1C(=O)Nc1ccccc1SC(=O)c1ccccc1OC | – | 23.9 µM (active)
56 | CCOC(=O)c1c(C)c(C(=O)OCC)n(C)c1C | -16.5 | –
57 | O=C(Nc1ncc(Cc2ccc(SC(F)F)cc2)s1)c1ccc(OC(F)F)cc1 | -27.7 | –
58 | COc1ccccc1CNS(=O)(=O)c1ccc(-c2cc(C)no2)cc1 | 3.45 | –
59 | CCCc1nc([N+](=O)[O-])c(S(=O)(=O)c2ccccc2)n1CC(C)C | – | 30.1 µM (active)
60 | Cc1c(C(=O)N/N=C/c2ccc(Cl)cc2)[nH]c2ccc(Cl)cc12 | -78.9 | –
61 | O=C(N1CCN(c2ccccn2)CC1)N1c2ccccc2Sc2ccccc21 | 0.521 | –
62 | CCOC(=O)c1c(C)[nH]c(C(=O)N/N=C/c2ccc(Br)cc2)c1C | – | 10.7 µM (active)
63 | COc1cc(/C=N/N(C)c2ccccc2)ccc1O | 7.62 | –
64 | CCOC(=O)C1=C(COC(=O)/C=C/c2ccc(O)c(OC)c2)NC(=O)NC1C (stereo not drawn) | -15 | –
65 | CC1=NN(C(N)=S)C(=O)C1N=Nc1cccc([N+](=O)[O-])c1 (stereo not drawn) | -13.6 | –
66 | CC(=O)c1cc(C#N)c(SCCC(C)C)nc1C | -0.979 | –
67 | CCOc1cccc(C2CC(=O)Nc3cc(OC)c(OC)cc32)c1 (stereo not drawn) | 5.18 | –
68 | COc1ccc(S(=O)(=O)N2CCCCC2)cc1NS(=O)(=O)c1cc(Cl)ccc1Cl | 32.2 | –
69 | Cc1nc(N2N=C(c3ccc(Cl)cc3)CC2c2ccco2)sc1C(=O)N(C)C (stereo not drawn) | 2.02 | –
70 | O=C(/C=C/c1ccc(O)cc1)c1ccc(O)cc1O | – | 10.7 µM (active)
71 | Cc1ccccc1Nc1nc(N)nc(COC(=O)c2cccc(S(=O)(=O)N(C)C)c2)n1 | 15 | –
72 | O=C(/C=C/c1cccs1)c1cc(Br)ccc1OC(=O)N1CCOCC1 | – | 26.9 µM (active)
73 | CC(C)N1C(=O)/C(=C/c2nc3ccccc3c(=O)n2-c2ccccc2)c2ccccc21 | – | 13.5 µM (active)
74 | CCC1=Nc2cc(C(=O)NCCCOC(C)C)ccc2Sc2ccc(C)cc21 | -27.5 | –
75 | Cc1ccc(C)c(Cn2c(=O)n(-c3ccc(CC(=O)NCc4ccco4)cc3)c(=O)c3sccc32)c1 | -11 | –
76 | COc1ccc(/C=N/NC(=O)CCn2cnc(-c3ccccc3)c2-c2ccccc2)cc1OC | -24.2 | –
77 | O=C(Oc1c(CN2CCOCC2)cc(Cl)c2cccnc12)c1ccc(F)cc1 | -18.7 | –
78 | COc1ccc(NC(=O)C(=O)c2cn(CC(=O)N3CCCC3)c3ccccc23)cc1 | 5.43 | –

Row | SMILES | activity change, negative = inhibition [%] | Potency
79 | CC1CCCN(c2ccc([N+](=O)[O-])cc2C(=O)c2ccccc2)C1 (stereo not drawn) | 1.52 | –
80 | CCOc1ccc(N(CC(=O)Nc2ccccc2C)S(=O)(=O)c2c(C)noc2C)cc1 | 0.105 | –
81 | C=CCN(C(=O)CSC1=NC(=O)CN1C(C)=O)c1nc(C)c(-c2ccccc2)s1 | 58.9 | –
82 | C/C(=N\NC(=O)c1ccc(F)cc1)c1ccccn1 | -17.5 | –
83 | CCOc1ccc(S(=O)(=O)Nc2ccc3oc(C)c(C(=O)OCCOC)c3c2)cc1 | 9.42 | –
84 | CCOc1nc(OCC)nc(N2CCC(C)CC2)n1 | -2.28 | –
85 | NC(=S)N=Nc1c(O)n(Cc2ccc(Br)cc2)c2ccccc12 | -29.3 | –
86 | Cc1ccc(N2C(=O)c3cccc4c(N)ccc(c34)C2=O)c2cccnc12 | -20.2 | –
87 | CCOc1ccc2c(c1)OC(c1ccc(OC)cc1)(C(F)(F)F)NC2=O (stereo not drawn) | -4.62 | –
88 | CCc1c(C)c(C#N)c2nc3ccccc3n2c1Cl | – | 0.953 µM (active)
89 | COC(=O)c1cc(C(=O)N2CCN(c3cccc(Cl)c3)CC2)cc([N+](=O)[O-])c1 | -0.459 | –
90 | OC(CNCc1ccc(-c2ccccc2)cc1)c1ccccc1 (stereo not drawn) | -0.413 | –
91 | COc1cc(OC)c2c(-c3cccc(-c4ccc(NC(C)=O)cc4)c3)cc(=O)oc2c1 | -17.9 | –
92 | Cc1cccc(-n2c3nc(=O)[nH]c(=O)c-3cc3cc([N+](=O)[O-])ccc32)c1 | – | 26.9 µM (active)
93 | O=C(Cc1ccc(-c2ccccc2)cc1)NCc1ccccc1 | 7.26 | –
94 | Cc1ccc(Sc2c(CO)c(-c3ccccc3)nn2C)cc1 | 4.68 | –
95 | CCc1ccc(CNC(=O)Cc2ccc(NC(=O)C3=C(C)OCCS3)cc2)cc1 | 0.25 | –
96 | C=CCOc1ccc(/C=C2\SC(N)=NC2=O)cc1OC | 1.12 | –
97 | CCc1nc2ccccc2c(C(=O)OCc2nc3ccccc3c(=O)[nH]2)c1C | -0.954 | –
98 | COc1cc(OC)cc(-c2cc3cc4c(cc3cn2)OCO4)c1 | -4.56 | –
99 | COc1ccc(-c2c(-c3cc(OC)c(OC)c(OC)c3)noc2C)cn1 | -20.2 | –
100 | CC(C)N1C(=O)/C(=C\c2nc3ccccc3c(=O)[nH]2)c2ccccc21 | – | 23.9 µM (active)
101 | CC(=O)OCC(=O)[C@@]1(O)CC[C@H]2[C@@H]3CCC4=CC(=O)C=C[C@]4(C)[C@H]3[C@@H](O)C[C@@]21C | 0.226 | –
102 | COc1ccc(C2CC(c3ccc(OC)c(OC)c3)=NN2C(=O)c2ccccc2)cc1 (stereo not drawn) | -1.47 | –
103 | Cc1cc(C)n(-c2nc3ccccc3c(=O)n2OCC#N)n1 | – | 16.9 µM (active)
